What all share (experiment): NCI-60 one-dose screen, 48 h (100 = growth as untreated, 0 = no growth, -100 = all killed)
Assay [1] deals with SK-MEL-2 melanoma. The conditions noted are these: 10 µM unless noted.
Assay [2] concerns EKVX NSCLC. The settings on record: 10 µM unless noted.
The subject of assay [3] is SN12C renal. The conditions noted are these: 10 µM unless noted.
For assay [4], the system named is UO-31 renal. The conditions noted are these: 10 µM unless noted.
Assay [5] relates to TK-10 renal. The settings on record: 10 µM unless noted.
Assay [6] has as its system ACHN renal. The conditions noted are these: 10 µM unless noted.
The test system of assay [7] is CAKI-1 renal. The conditions noted are these: 10 µM.
The test system of assay [8] is CCRF-CEM leukemia. The settings on record: 10 µM unless noted.
For assay [9], the system named is MOLT-4 leukemia. The conditions noted are these: 10 µM unless noted.
Assay [10] concerns SR leukemia. The settings on record: 10 µM unless noted.
Assay [11] concerns RPMI-8226 leukemia. The settings on record: 10 µM unless noted.
In assay [12] the test system is OVCAR-8 ovarian. The conditions noted are these: 10 µM unless noted.
Assay [13] relates to OVCAR-5 ovarian. The settings on record: 10 µM unless noted.
Assay [14] deals with OVCAR-4 ovarian. The settings on record: 10 µM unless noted.
For assay [15], the system named is SK-OV-3 ovarian. The conditions noted are these: 10 µM unless noted.
Assay [16] concerns IGROV1 ovarian. The settings on record: 10 µM unless noted.
For assay [17], the system named is OVCAR-3 ovarian. The conditions noted are these: 10 µM unless noted.
For assay [18], the system named is HS 578T breast. The settings on record: 10 µM unless noted.
Assay [19] deals with NCI/ADR-RES ovarian. The conditions noted are these: 10 µM unless noted.

Each structure is given as a SMILES string. The panel holds about 83,000 compounds, 20% with a hit somewhere; the sample as a whole holds those more often.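 Single-dose data. Exposure time 48 hours. Values below 10 considered active.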 Values without a mark were called inactive. Calls of active or inactive are those of the source.

As for `COc1ccc(CCN2C(=O)/C(=C/c3nc(CO)cs3)SC2=S)cc1`, the growth was 96.9% in assay [1]; 95.2% in assay [2]; 83.6% in assay [3]; 34% in assay [4]; 61.6% in assay [5]; 72.7% in [6]. For the same compound, the growth was 63.4% in assay [7]; 67.6% in assay [8]; 87.5% in assay [9]; 60.4% in [10]; 17.7% in [11]; 97.5% in assay [12]. Further, the growth is 102% in assay [13]; 91.8% in assay [14]; 97.9% in assay [15]; 91.4% in assay [16]; 54.2% in assay [17]; 106% in assay [18]. The growth in assay [19] was 95.7%.

On to `O=c1[nH]c(CCl)nc2c1cnn2-c1ccccc1`, for which the growth in [1] was -89.8% (active); in assay [2], 100%; in [3], 99.8%; in assay [4] it was -20.9% (active); in [5] it was 154%; in assay [6], 96.7%. The growth was 97.6% in assay [7]; 101% in assay [8]; 104% in assay [9]; 87.1% in [10]; 82.5% in [11]; 104% in assay [12]. Further, the growth in [13] is 114%; in assay [14], 111%; in assay [15], 122%; in assay [16], 95.9%; in assay [17], 100%; in [18], 111%. Besides, the growth in [19] is 106%.

Consider `CC(=O)C1=NN(c2ccc(Cl)cc2)C(=O)CN1C`, for which the growth in [1] was 102%; in assay [2], 95.7%; in assay [3] it was 102%; in assay [4], 93%; in [5], 91.2%; in [6], 99.4%. Further, the growth in [7] was 95.7%; in assay [8], 104%; in [9] it was 107%; in assay [10], 102%; in [11], 115%; in assay [12], 102%. Besides, the growth is 95% in [13]; 114% in assay [14]; 113% in assay [15]; 103% in assay [16]; 123% in [17]; 107% in assay [18]. The growth in [19] is 105%.

As to `c1ccc(-c2c(-c3ccccc3)[n+](Cc3ccc4ccccc4c3)c(-c3ccccc3)n2Cc2ccc3ccccc3c2)cc1`, the growth in [1] was -67.7% (active); in [2] it was -90.1% (active); in assay [3] it was -91.7% (active); in [4], -95.2% (active); in assay [5], -81.1% (active); in assay [6], -95.5% (active). Further, the growth in assay [7] is -93.4% (active); in [8], -21.6% (active); in assay [9], -54.1% (active); in assay [10] it was -41.1% (active); in assay [11] it was -30.5% (active); in [12], -69.3% (active). Further, the growth in assay [13] is -96.3% (active); in assay [14], -75% (active); in [15], -92.9% (active); in [16], -76.5% (active); in assay [17], -87.8% (active); in [18] it was -50.4% (active). Further, the growth in assay [19] was -65.8% (active).

`Cc1cc(NS(=O)(=O)c2ccc(-c3cnc(C4CC4)o3)cc2)ccc1I`: the growth is 63.3% in [1]; 42.6% in assay [2]; 43.5% in assay [3]; 48.7% in assay [4]; 75.6% in assay [5]; 45.1% in assay [6]. Besides, the growth was 39.3% in assay [7]; 19.1% in [8]; 40.8% in assay [9]; 32.9% in assay [10]; 46.4% in [12]; 54.6% in assay [13]. Further, the growth was 59.9% in assay [14]; 66.2% in [15]; 36.7% in [16]; 8.32% (active) in [17]; 40% in [18]; 14.3% in assay [19].

On to `Cc1nn(-c2ccc(Br)cc2)c2nc(CCl)[nH]c(=O)c12`, for which the growth in [1] is 99.9%; in assay [2], 99.5%; in assay [3], 100%; in [4], -90.1% (active); in [5], 111%; in assay [6], 94.8%. Moreover, the growth in [7] is 96.3%; in assay [8] it was 83.6%; in assay [11], -53.9% (active); in assay [12], 102%; in assay [13], 102%; in assay [14], 116%. For the same compound, the growth is 106% in assay [15]; 97.4% in assay [16]; 116% in assay [17]; 108% in assay [18]; 104% in assay [19].

As for `CCOC(=O)c1c(NC(=O)c2ccc(C(C)(C)C)cc2)sc2cc(OCCN3CCCCC3)ccc12`, the growth in assay [1] is 98.6%; in [2], 87.5%; in assay [3], 78.1%; in [4] it was 74.5%; in assay [5], 112%; in assay [6] it was 93%. The growth is 84.2% in assay [7]; 56.2% in assay [8]; 72.3% in [9]; 16.5% in [10]; 93.4% in assay [12]; 91.8% in assay [13]. Also, the growth in assay [14] is 102%; in assay [15], 106%; in assay [16], 74.9%; in [17], 74.8%; in [18], 96.5%; in [19] it was 88.3%.

On to `CCN1C/C(=N\S(=O)(=O)c2ccccc2)N(CC)C1=S`, for which the growth in assay [1] was 104%; in assay [2], 99%; in [3] it was 98.1%; in assay [4], 89.9%; in [5] it was 100%; in assay [6] it was 102%. Besides, the growth was 95.3% in assay [7]; 101% in assay [9]; 101% in assay [10]; 99.7% in assay [12]; 103% in assay [13]; 106% in assay [14]. Moreover, the growth was 118% in [15]; 107% in assay [16]; 119% in assay [17]; 105% in assay [18]; 99.8% in [19].

The record behind these values is PubChem BioAssay (NCI).
